From PubChem BioAssay (NCI)
This is part of a sample that, as a whole, favours compounds with a hit. Of some 83,000 tested, about 20% had one in any assay.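 Assay: single dose, 48 h. Readout: percent growth (0 = no net growth; negative = cell death). Active: <10.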 The source made the active and inactive calls.

Assays:
Assay in all cases: NCI-60 one-dose screen, 48 h (100 = growth as untreated, 0 = no growth, -100 = all killed)
Details in all cases: 10 µM unless noted
[1] = test system: HCT-15 colon
[2] = test system: HT29 colon
[3] = test system: SNB-75 CNS
[4] = test system: SNB-19 CNS
[5] = test system: U251 CNS
[6] = test system: PC-3 prostate
[7] = test system: SK-MEL-5 melanoma
[8] = test system: UACC-62 melanoma
[9] = test system: LOX IMVI melanoma
[10] = test system: SK-MEL-28 melanoma

Measured: growth

COc1ccc(C(=O)NCCNc2nccc(-c3c(-c4ccc(F)cc4)nc4sccn34)n2)cc1
inactive: [1] 36.6% | [2] 14.6% | [3] 50.9% | [4] 61.9% | [5] 55.4% | [6] 49.5% | [7] 38.1% | [8] 47.4% | [9] 43.3% | [10] 76.7%

CC[N+](C)(C)N
inactive: [1] 103% | [2] 102% | [3] 80.5% | [4] 95.5% | [5] 101% | [6] 100% | [7] 95.4% | [8] 105% | [9] 90.9% | [10] 94.9%

Cc1c(O)c(N=Nc2ccc(C(=O)O)c(O)c2)c2ccccc2c1O
inactive: [1] 117% | [2] 96.9% | [3] 109% | [4] 105% | [5] 101% | [6] 77.4% | [7] 96.1% | [8] 92.5% | [9] 86.4% | [10] 131%

Nc1cc(N)c2nc(-c3ccccc3)c(NCCc3ccc(Cl)c(Cl)c3)nc2c1
active: [1] -87.7% | [2] -36.3% | [3] -33.7% | [4] -69.4% | [5] -100% | [6] -90.5% | [7] -99.1% | [8] -91.7% | [9] -91.5% | [10] -79.3%

CCCCCCCCCCCCCCCC[n+]1cccc(C#N)c1
inactive: [1] 13.1% | [2] 27.1% | [3] 74.8% | [4] 26.4% | [5] 29.7% | [6] 25.1% | [7] 58.3% | [8] 83.9% | [9] 12.4% | [10] 83%

C[C@H]1C[C@@H](n2cnc3c(N)nccc32)[C@H](O)[C@@H]1O
inactive: [1] 87.8% | [2] 89.2% | [3] 100% | [4] 82% | [5] 69.2% | [6] 110% | [7] 96.7% | [8] 98.7% | [9] 79.8% | [10] 88%

COc1cc2c(c(OC)c1OC)C(=O)CC(c1cccc(C(=O)Nc3cccc(Br)c3)c1)O2 (stereo not given)
inactive: [1] 72.1% | [2] 82.3% | [3] 75.4% | [4] 76.4% | [5] 81.8% | [6] 59.1% | [7] 72.9% | [8] 58.4% | [9] 90% | [10] 91.9%

NC(=O)c1c(Nc2ccccc2)nn2cc(-c3nc4ccccc4s3)c(N)nc12
inactive: [1] 101% | [2] 103% | [3] 88.9% | [4] 92.7% | [5] 101% | [6] 91.4% | [7] 97.3% | [8] 97.3% | [9] 94% | [10] 113%

CNCCCNCCCCNCCCN1C(=O)c2ccc3c4c(ccc(c24)C1=O)C(=O)N(CCCNCc1ccccc1OC)C3=O
inactive: [1] 46.8% | [4] 36% | [5] 41.2% | [6] 58.7% | [7] 10.7%
active: [2] 4.56% | [3] -0.885% | [8] -1.88% | [9] 8.88% | [10] -9.35%

Clc1ccc(N/N=C(\c2ccccc2)c2ccccn2)nc1
active: [5] 9.27% | [7] -36% | [8] -18.3% | [9] -1.02%
inactive: [1] 17.9% | [2] 19.3% | [3] 25.2% | [4] 24.4% | [6] 28.6% | [10] 25.4%

Clc1ccc(N/N=C(/c2ccccc2)c2ccccn2)nc1
inactive: [1] 16.2% | [2] 36.1% | [3] 43.4% | [4] 60.1% | [5] 42.1% | [6] 35.5% | [7] 25.3% | [8] 32.5% | [9] 21.5% | [10] 51.9%

CCC(CCCN1C(=O)c2ccccc2C1=O)Nc1cc(OC)cc2cccnc12 (stereo not given)
inactive: [1] 92.4% | [2] 105% | [3] 93% | [4] 106% | [5] 101% | [6] 86.9% | [7] 89.9% | [8] 82.6% | [9] 93.5% | [10] 111%

O=C1N/C(=N\c2nnc(-c3ccc(O)cc3)s2)S/C1=C\c1ccccc1O
inactive: [1] 93.3% | [2] 115% | [3] 78.5% | [4] 93.8% | [5] 101% | [6] 87% | [7] 99.7% | [8] 97.6% | [9] 93% | [10] 106%

O=C(Nc1ccc(-n2cc(-c3ccncc3)c(-c3ccc(Cl)c(O)c3)n2)cc1)c1cc(C(F)(F)F)cc(C(F)(F)F)c1
inactive: [1] 27.8% | [2] 11.1% | [3] 12.2% | [4] 72.5% | [5] 54.3% | [6] 72.1% | [7] 55.8% | [8] 68.5% | [9] 53.1% | [10] 45.9%

Oc1ccc(CN(Cc2ccc(C(F)(F)F)cc2)Cc2ccc(O)c3ncccc23)c2cccnc12
active: [5] 1.77% | [7] -32.6% | [8] -21.3%
inactive: [1] 20.5% | [2] 11.3% | [3] 33.5% | [4] 30.8% | [6] 12.9% | [9] 18.7% | [10] 32.3%

O=C(/C(Br)=C/c1ccccc1)c1ccccc1
inactive: [3] 80.3% | [4] 96.2% | [6] 87.8% | [7] 84.9% | [10] 42.8%
active: [1] -21.9% | [2] -66.2% | [5] 5.38% | [8] 8.01% | [9] -92.2%

O=C(Oc1ccccc1)c1ccccc1Cl
inactive: [1] 98% | [2] 118% | [3] 89.6% | [4] 104% | [5] 98.5% | [6] 95% | [7] 104% | [8] 107% | [9] 107% | [10] 107%

COc1ccc(CNCCCN2C(=O)c3ccc4c5c(ccc(c35)C2=O)C(=O)N(CCCNCc2ccc(OC)c(OC)c2OC)C4=O)c(OC)c1OC
active: [1] -63.7% | [2] -76.4% | [3] -96.8% | [4] -79.5% | [5] -94.2% | [6] -71.9% | [7] -97.9% | [8] -78.4% | [9] -84.7% | [10] -92.9%

COc1ccc(C2=C/C(=C\c3ccc(Cl)cc3)C(=O)NN2C(=S)NN)cc1
inactive: [1] 104% | [2] 109% | [3] 61.2% | [4] 103% | [5] 104% | [6] 92.3% | [7] 97.7% | [8] 86.6% | [9] 101% | [10] 113%

Cc1nn(-c2ccccc2)c(N)c1N=C1NC(=O)/C(=C/c2ccc(Cl)cc2)S1
inactive: [1] 80.6% | [2] 106% | [3] 58.9% | [4] 83.6% | [5] 79.1% | [6] 76.8% | [7] 92.1% | [8] 77.3% | [9] 89.7% | [10] 92.3%

COC(=O)[C@H](Cc1cn(C)cn1)NC(=O)[C@@H](NC(=O)Nc1cc(C(F)(F)F)cc(C(F)(F)F)c1)C(C)(C)C
inactive: [1] 70.5% [100 µM]
active: [2] -66.9% [100 µM] | [3] -55.1% [100 µM] | [4] -91.6% [100 µM] | [5] -89.9% [100 µM] | [6] -92.9% [100 µM] | [7] -67.4% [100 µM] | [8] -88.5% [100 µM] | [9] -86.6% [100 µM] | [10] -92.3% [100 µM]

CCOC(=O)C1=C(C(F)(F)F)NC(=S)NC1CN1C(=O)c2ccccc2C1=O (stereo not given)
inactive: [1] 109% | [2] 108% | [3] 104% | [4] 112% | [5] 102% | [6] 90.5% | [7] 103% | [8] 101% | [9] 105% | [10] 108%

CN1CCN(Cc2ccc(NC(=O)c3ccc(C#Cc4c(N)ncc5ccc(F)cc45)cc3)cc2C(F)(F)F)CC1
active: [1] -55.4% | [2] -73.2% | [3] -15.1% | [4] -91.8% | [5] -75.8% | [6] -37.2% | [7] -91.2% | [8] -73.3% | [9] -94.3% | [10] -97.8%

O=[N+]([O-])c1ccc(-c2ncc(-c3ccc(O)cc3O)[nH]2)cc1
inactive: [1] 100% | [2] 123% | [3] 103% | [4] 93.3% | [5] 103% | [6] 98% | [7] 109% | [8] 95.3% | [9] 103% | [10] 108%

C=CCC(CCC(CC=C)C(=O)OCC)C(=O)OCC (stereo not given)
inactive: [1] 105% | [2] 102% | [3] 77.8% | [4] 96.2% | [5] 102% | [6] 97.9% | [7] 108% | [8] 101% | [9] 92.1% | [10] 91.1%

CCCCCCNC(=O)Oc1ccc(/C(=C(/C)Cc2ccc(OC)cc2)c2ccc(OCCN3CCCCC3)cc2)cc1
inactive: [1] 31.6% | [2] 19.5% | [3] 66.7% | [4] 86.3% | [5] 63.1% | [6] 76.4% | [7] 80.4% | [8] 88.4% | [9] 82.9% | [10] 96.8%

COC(=O)/C(Br)=C/c1c[nH]c2ccc(Br)cc12
inactive: [1] 76.8% | [2] 95.3% | [3] 90.1% | [4] 88.7% | [5] 68.5% | [6] 70.8% | [7] 85.1% | [8] 68% | [9] 62% | [10] 105%
